# Screening results deposited in PubChem by several laboratories.
# Compounds with a hit are over-represented: about 1.5% of the library has one in this group of screens.
# VCAM1 TNFa inh – reduces TNF alpha induced VCAM1 expression in HUVEC; HUVEC TNFa-induced VCAM-1 immunofluorescence, high-content imaging; AID 802; inhibition, % at 2 µM; 95,000 tested, 0.48% active;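 active = inhibition above the batch mean plus 3 SD, with images confirmed as a hit by eye, cut at about 37% in these data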;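 also: 0% = TNF-stimulated DMSO wells and 100% = unstimulated control wells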
# MRP reversal – reverses drug resistance mediated by MRP | 85,000 tested, 0.04% active | differential viability (reversal), % at 10 µM | H69AR cells + 2 uM doxorubicin, CellTiter-Glo, 72 h;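 active = viability drop by adding the cancer drug above about 55%, with treated viability meeting a 40% cutoff, limit read from the data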;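 also: viability without doxorubicin minus viability with 2 µM doxorubicin for each compound; larger differential means the compound sensitizes cells more to doxorubicin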
# E-sel TNF inh – blocks E-selectin expression induced by TNF alpha; AID 1246; HUVEC TNFa-induced E-selectin immunofluorescence, high content; inhibition, % at 2 µM; 120,000 tested, 0.71% active;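 active = inhibition above the batch mean plus 3 SD, and confirmed as a hit on visual image review, cut at about 43% in these data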;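 also: 0% = TNF-stimulated DMSO wells and 100% = unstimulated control wells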
# cytoskel mod – modifiers of cytoskeleton assembly | 91,000 tested, 0.18% active | inhibition, % at 2 µM | HUVEC TNFa F-actin phalloidin imaging, high content;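 active = inhibition above the batch mean plus 3 SD and confirmed as a hit by visual image inspection, cut at about 30% in these data, passing the limit was not always enough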
# MRP-1 activ – activators of MRP-1; H69AR cells + doxorubicin, viability rescue, CellTiter-Glo; viability increase, % at 10 µM; 140,000 tested, 0.61% active;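 active = viability gain under doxorubicin at or above a set limit, the compound median plus 3 SD, cut at about 4.7% in these data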;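 also: MRP-1 overexpressing cells given doxorubicin 25 µM after compound pretreatment; 18-22 h compound pretreatment then 72 h with doxorubicin before readout; 0% = doxorubicin-only wells and 100% = vehicle-treated cells without doxorubicin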
# * = called active by the depositor; · = no result shown.
SMILES,VCAM1 TNFa inh,MRP reversal,E-sel TNF inh,cytoskel mod,MRP-1 activ
CCn1c(=O)c(C2=NS(=O)(=O)c3ccccc3N2)c(O)c2ccccc21,·,-5.0,·,·,·
COc1cc(C(=O)N2CCN(c3cc(Cl)ccc3Cl)CC2)cc(OC)c1OC,57.5*,-31.0,·,5.6,-4.8
N=c1sccn1CC(=O)Nc1cc(Cl)ccc1[N+](=O)[O-],·,·,-8.0,·,·
CCOC(=O)N1CCN(c2nc(-c3cccc(OC)c3)cc(C(F)(F)F)n2)CC1,-18.6,26.1,10.9,-29.2,8.7*
Cc1ccc2[nH]c(-c3ccccc3)cc(=O)c2c1,63.7*,-16.9,·,-105.8,-6.0
COc1cc([N+](=O)[O-])ccc1NC(=O)CSc1n[nH]c(C(C)C)n1,·,·,-15.1,·,·
CCOC(=O)C1C(=O)NC(N2CCN(Cc3ccccc3)CC2)=NC1c1ccco1 (stereo not given),-17.3,0.5,-3.1,15.9,-2.9
COc1ccc(OC)c(S(=O)(=O)Nc2cccnc2)c1,-19.9,7.5,4.7,-14.8,0.2
CN(CC(=O)NCCc1ccc(Cl)cc1)S(=O)(=O)c1ccc2c(c1)c(=O)n(C)c(=O)n2C,11.6,4.1,4.8,-6.9,6.1*
Cn1nnnc1SCC(=O)Nc1nc(-c2ccccc2)c(-c2ccccc2)o1,-10.8,59.9*,-16.4,-0.9,-3.9
CC1Cc2cc(/C(O)=C3/C(=O)C(=O)N(CCCn4ccnc4)C3c3cccnc3)ccc2O1 (stereo not given),11.5,-14.0,-67.6,17.3,0.0
CCNC(=O)C(=O)c1c(-c2ccccc2)[nH]c2ccccc12,·,·,-29.3,·,·
[O-][n+]1onc2c1C(N1CCOCC1)CCC2N1CCOCC1 (stereo not given),-9.6,·,81.7*,2.3,-0.2
N#CC1=C(N)Oc2cc(Nc3ccccc3)ccc2C1c1ccncc1 (stereo not given),-5.5,-17.7,53.8*,19.5,-0.3
O=C(O)/C=C/C(=O)Nc1ccccc1SC(F)(F)F,·,·,·,·,-3.6
Cn1nc(C(F)(F)F)c(C(=O)Nc2ccc(F)cc2F)c1Sc1ccc(Cl)cc1,·,·,·,·,1.3
CC(=O)NCCn1c(SCc2ccc(C)cc2C)nc2ccccc2c1=O,-2.3,-27.8,·,5.4,-2.3
COc1ccc(/C=C/C(=O)NCc2cnn(C)c2C)cc1COc1ccc(Br)cc1,-28.7,·,5.9,-7.6,5.3*
O=C(CN1CCN(c2ccccc2F)CC1)c1c[nH]c2ccccc12,8.2,·,53.4*,-1.4,-2.9
O=C(NCCN1C(=O)CSC1=O)c1ccccc1,-2.2,8.8,68.6*,-1.0,-2.0
CCOC(=O)c1c(NC(=O)CSc2nnc(-c3ccccc3)n2CC)sc(C(C)=O)c1C,4.0,48.0,99.7*,18.8,-4.0
CCc1cc[n+](CC(=O)Nc2ccc(Cl)cc2Cl)cc1,·,·,76.8*,·,·
O=C1CCCN1c1nccs1,·,·,-31.8,·,·
O=C1N/C(=N\N=C\c2ccccn2)SC1Cc1cccc(SC(F)F)c1 (stereo not given),5.4,·,-10.7,-55.9,-0.8
CCCC1=Nc2cc(C(=O)NCCCOC(C)C)ccc2Sc2ccccc21,-6.2,-28.5,47.0,3.5,-2.8
SMILES,VCAM1 TNFa inh,MRP reversal,E-sel TNF inh,cytoskel mod,MRP-1 activ
COc1ccc(NC(=O)CC23CC4CC(CC(C4)C2)C3)cn1,·,·,23.9,·,·
Cc1c(Cl)cccc1-n1ccnc1SCC(=O)O,94.2*,-5.5,·,-31.4,-0.7
CCC(=O)c1ccc(N2CCOCC2)c(F)c1,4.7,-5.2,56.5*,-18.1,7.7*
CCOc1ccc(/C=N/NC(=O)c2c(C)n(C)c3ccc(OC)cc23)cc1,·,·,·,·,-2.3
COc1ccc(CC(=O)N2CC(C)CC(C)C2)cc1 (stereo not given),5.3,7.4,-6.7,-0.6,-0.9
CCCCOc1ccc2c(C)cc(=O)oc2c1OCCCC,22.7,1.4,-5.2,-1.5,-2.0
COc1ccc(/C=N/Nc2cc(OC)ncn2)cc1,·,·,·,·,5.4*
CC(C)=NOC(=O)c1ccc(-c2ccccc2)cc1,·,·,·,·,-1.6
CCN1CCN(C(=S)c2ccc([N+](=O)[O-])cc2)CC1,·,·,-1.2,·,1.2
C=C(C)CC(NCCc1ccccc1)c1ccco1 (stereo not given),·,·,71.6*,·,·
COc1ccc(-c2[nH]ncc2Oc2ccccc2OC)c(O)c1,5.9,-19.8,-18.7,23.6,-4.1
O=C(NCc1ccc(Cl)cc1)c1ccc2nc[nH]c2c1,·,·,42.0,·,1.7
Cc1nc(OCc2ccccc2)c2sc3nc4c(cc3c2n1)COC(C)(C)C4,-9.1,17.6,-36.6,1.1,6.1*
CCN(C(=O)COC(=O)c1cc(C)n(-c2ccc(F)cc2)c1C)C1CCS(=O)(=O)C1 (stereo not given),2.9,-6.0,99.9*,-11.1,-3.6
CCc1ccc(-c2nc(-c3ccncc3)no2)cc1,-17.9,11.2,2.9,7.7,5.8*
CCn1c(SCC(=O)Nc2ncc(C(F)(F)F)cc2Cl)nnc1-c1ccccc1,·,·,2.4,·,0.6
Cc1cc(C)n(-c2ccc(C(=O)Nc3cccc(S(=O)(=O)N(C)C)c3)cc2)n1,·,·,4.3,·,5.8*
COc1cccc(NC(=O)c2oc3ccccc3c2NC(=O)c2ccc3c(c2)OCO3)c1,-4.9,-6.8,14.7,-34.8,5.0*
COc1cc(S(=O)(=O)N(Cc2ccccn2)Cc2ccco2)ccc1-n1cnnn1,-1.4,-0.2,54.8*,-9.5,-4.6
CC1=Nc2ccccc2/C1=C/c1c(N)n2c(S(=O)(=O)C(C)C)nsc2nc1=O,·,·,-15.5,·,·
CCc1ccc2oc(-c3cc(N)ccc3O)nc2c1,39.1*,-12.4,35.9,-5.6,-2.3
CCOC(=O)c1cnn(-c2cc(Oc3ccccc3C)ncn2)c1N,-47.7,·,14.3,5.8,0.9
O=C(CS(=O)c1ccc(C(F)(F)F)cc1[N+](=O)[O-])Oc1ccc(Cl)cc1 (stereo not given),72.5*,-16.3,33.2,27.0,-1.1
CC(=O)c1c(C)[nH]c(C(=O)Nc2nc(-c3ccc(-c4ccccc4)cc3)cs2)c1C,·,·,-52.0,·,-4.6
COC(=O)N/N=C/c1ccc(-c2ccc(C)c(Cl)c2)o1,·,·,25.9,·,7.5*
SMILES,VCAM1 TNFa inh,MRP reversal,E-sel TNF inh,cytoskel mod,MRP-1 activ
CCc1ccccc1OCC(=O)OCC(=O)c1c(N)n(C)c(=O)n(C)c1=O,·,·,-9.9,·,·
CC(=O)/C=C1/SC(CC(=O)O)C(=O)N1c1ccccc1 (stereo not given),-23.4,-5.7,15.0,-3.2,0.9
COc1ccccc1NC(=O)CSc1nc2n[nH]c(C)c2c(=N)n1-c1ccccc1Cl,26.3,5.5,-22.9,0.8,-6.0
COC(=O)c1ccccc1NS(=O)(=O)c1ccc2c3c(cccc13)C(=O)N2,-19.0,-6.1,74.0*,-5.7,·
CC(C(=O)NC1CCCC1)N(C(=O)c1ccc(-c2ccccc2)[nH]1)c1ccccc1F (stereo not given),-4.3,·,1.8,-17.8,-4.1
COC(=O)c1cc2c(s1)CS(=O)C2 (stereo not given),·,4.1,95.9*,·,-0.7
Cc1cccc(Nc2nnc(SCC(=O)Nc3cccc(S(=O)(=O)N4CCCCC4)c3)s2)c1,·,·,·,·,-0.9
CCC(=O)N1CCc2cc(Br)cc(S(=O)(=O)N3CCN(c4ccccn4)CC3)c21,·,9.6,·,·,·
